Laboratory results as given in PubChem BioAssay (NCATS).
Inconclusive results are not listed. The source made the active and inactive calls. Unless noted, calls come from the whole dose curve; as a rule, active = well fitted curve in the direction sought with a large enough effect; inconclusive = small, poorly fitted or top-dose-only effect, or another doubt; inactive = no such curve, though single readings can be large; an effect the other way counts as inactive or inconclusive.

How the values were obtained:
[1] = target: Beta-2 adrenergic receptor (Homo sapiens) (UniProt P07550); experiment: qHTS validation assay of beta-arrestin-biased ligands of beta2-adrenergic receptor (AID 485366); note: 0% is about no effect
Method in brief: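 Screening used a titration range of up to 46 microM in a beta-arrestin recruitment Tango luciferase assay. Cells in 1% FBS medium were treated 18 hr at 37 degrees C, and luminescence was normalized to %Activity.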

[2] = target: Thioredoxin reductase 1, cytoplasmic (Rattus norvegicus) (UniProt O89049); experiment: qHTS Assay for Substrates of Mammalian Selenoprotein Thioredoxin Reductase 1 (TrxR1) (AID 488772);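 note: series mostly up to about 57 µM; 0% is about no effect; a drop in NADPH fluorescence below the no-compound background marks a TrxR1 substrate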
Method in brief: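 In this dual-purpose format, potential substrates are identified from the first fluorescence read after selenite addition, not from the 8-minute delta. Rat enzyme is preincubated with NADPH and then with compound at ~22 deg C.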

[3] = target: Thioredoxin reductase 1, cytoplasmic (Rattus norvegicus) (UniProt O89049); experiment: qHTS Assay for Inhibitors of Mammalian Selenoprotein Thioredoxin Reductase 1 (TrxR1) (AID 488773); conditions: Potency: inhibition; note: nearly all actives have a fitted effect of over 40% in size; note: potency is the fitted concentration of half-maximal effect
Method in brief: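 Inhibition is scored from the loss of NADPH fluorescence between first and last reads of an 8-min kinetic run. Selenite (400 uM) was the substrate, added after 15 min compound preincubation at room temperature.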

[4] = target: M-phase phosphoprotein 8 (Homo sapiens) (UniProt Q99549); experiment: qHTS Validation Assay for Inhibitors for MPP8 Chromodomain Interactions with Methylated Histone Tails (AID 488949); note: nearly all actives have a fitted effect of over 55% in size; note: potency is the fitted concentration of half-maximal effect
Method in brief: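 MPP8 (50 nM) was pre-bound to 50 nM biotinylated H3(1-18)K9me3 peptide in PBS pH 7.4 with 0.01% Tween-20. Compounds were then added for 30 min at room temperature, and complex disruption was read by AlphaScreen with streptavidin donor and nickel-chelate acceptor beads.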

[5] = target: Chromobox protein homolog 1 (Homo sapiens) (UniProt P83916); experiment: qHTS Validation Assay for Inhibitors of HP1-beta Chromodomain Interactions with Methylated Histone Tails (AID 488953); note: nearly all actives have a fitted effect of over 50% in size; note: potency is the fitted concentration of half-maximal effect
Method in brief: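 Disruption of preformed HP1-beta:H3K9me3 peptide complexes (both 50 nM, PBS pH 7.4 with 0.01% Tween-20) is measured by AlphaScreen after 30 min compound exposure at room temperature, using streptavidin donor and nickel chelate acceptor beads at 10 ug/mL final.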

[6] = target: Methanococcus maripaludis chaperonin (MmCpn) (UniProt Q6LX38); experiment: High-Throughput Screening for Modulators of Cytosolic Chaperonin Activity: MmCpn Primary Screen (AID 488978);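 note: 50 nM MmCpn enzyme hydrolysing 30 µM ATP at 37 °C; 0% is about no effect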
Method in brief: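 MmCpn at 50 nM final was preincubated 5 min at RT with compound. ATP was then added at 30 uM final for 10 min at 37 C. ADP formed was detected by Transcreener HTRF (665/590 nm).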

[7] = target: D(1A) dopamine receptor (Homo sapiens) (UniProt P21728); experiment: HTS Assay for Allosteric Agonists of the Human D1 Dopamine Receptor: Primary Screen for Agonists (AID 488981); note: 0% is about no effect
Method in brief: (§1)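 Tetracycline-induced HEK293 Trex D1 cells with forced coupling to calcium, loaded with no-wash calcium dye; kinetic fluorescence read 180 s after compound addition for agonism, then a further 180 s after an EC20 dopamine challenge for potentiation.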

[8] = target: D(1A) dopamine receptor (Homo sapiens) (UniProt P21728); experiment: HTS Assay for Allosteric Agonists of the Human D1 Dopamine Receptor: Primary Screen for Potentiators (AID 488982); note: 0% is about no effect
Method in brief: as §1

[9] = target: D(1A) dopamine receptor (Homo sapiens) (UniProt P21728); experiment: HTS Assay for Allosteric Agonists of the Human D1 Dopamine Receptor: Primary Screen for Antagonists (AID 488983);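 note: calcium flux response to an EC80 dopamine challenge measured with no-wash dye; nearly all actives have a fitted effect of over 65% in size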; note: potency is the fitted concentration of half-maximal effect
Method in brief: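 Kinetic fluorescence at 1 cycle/sec tracked intracellular calcium in force-coupled, tetracycline-inducible HEK293 T-REx D1 cells. Loss of response to an EC80 dopamine dose, given 180 s after compound, marked antagonists.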

[10] = target: ATPase family AAA domain-containing protein 5 (Homo sapiens) (UniProt Q96QE3); experiment: Validation screen for small molecules that inhibit ELG1-dependent DNA repair in human embryonic kidney (HEK293T) cells expressing luciferase-tagged ELG1 (AID 493107);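 note: cells co-treated with the DNA-damaging agent 5-fluorouridine alongside compound; series mostly up to about 46 µM; % is set by controls: 0 for no effect and ±100 for the full control effect; inhibitors lower the ELG1-luciferase luminescence signal; nearly all actives have a fitted effect of over 70% in size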
Method in brief: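 Cells are dispensed in 1536-well format, then 5-fluorouridine and compound are pinned in. After a 16 hr incubation at 37 °C and 5% CO2, ONE-Glo is added and luciferase measured on a CCD imager.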

[11] = target: Flap endonuclease 1 (Homo sapiens) (UniProt P39748); experiment: qHTS Validation Assay for the Inhibitors of Human Flap endonuclease 1 (FEN1) (AID 488816); note: % is set by controls: 0 for no effect and ±100 for the full control effect
Method in brief: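 Enzyme reagent 10 nM; cpds pinned; 15 min RT preinc.; substrate 50 nM final; reads t=0 and 15 min; no-enzyme buffer wells as neg. control; normalized data, 4-parameter Hill fit.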

[12] = target: Transient receptor potential cation channel subfamily V member 1 (Homo sapiens) (UniProt Q8NER1); experiment: HTS Assay for Compounds that Act as Enhancers of the Vanilloid Receptor 1 (AID 488979); note: 0% is about no effect
Method in brief: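 TRPV1 cells loaded with Fluo-8 calcium dye; compound added and Ca2+ signal (ex 480/em 520 nm) followed 3 min, then capsaicin at EC20 added and read 2 more min to detect enhancement.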

[13] = target: Thyrotropin receptor (Homo sapiens) (UniProt P16473); experiment: qHTS Assay for Antagonists of the Thyroid Stimulating Hormone Receptor (AID 488980); note: series mostly up to about 58 µM; 0% is about no effect
Method in brief: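 TSHR-transfected HEK293 cells (2000/well) in HEPES-buffered HBSS with 70 uM RO 20-1724 were stimulated with 4 nM TSH (EC80, final) in the presence of compound. cAMP was measured by HTRF competition after lysis and 30 min at RT.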

[14] = Validation screen for small molecules that induce genotoxicity in human embryonic kidney (HEK293T) cells expressing luciferase-tagged ELG1 (AID 493106); note: 0% is about no effect
Method in brief: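 Cells were dispensed at 2,000 per well, then 23 nL compound or DMSO was pinned in. After 16 hr at 37 °C and 5% CO2, ONE-Glo reagent was added. Luciferase activity was measured following 30 min at room temperature.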

[15] = target: Thyrotropin-releasing hormone receptor (Homo sapiens) (UniProt P34981); experiment: qHTS for Small Molecule Agonists and Allosteric Enhancers of Human TRH Receptor: Validation Screen for Agonists (AID 493127;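 active = calcium activation more than 3 SD above the typical response in the agonist read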;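 note: intracellular calcium rise by fluo-8 fluorescence before TRH EC20 addition; 0% is about no effect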); conditions: TRH receptor agonist cell assay; at 2 µM; active compounds read high
Method in brief: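 Compounds are added by online pintool to dye-loaded TRHR cells while fluorescence is recorded every second. A rise in calcium signal during the agonist read marks activation; a later 10 nM TRH addition (EC20) serves the separate enhancer mode.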

[16] = Quantitative high throughput screen for delayed death inhibitors of the malarial parasite plastid, 48 hour incubation (AID 488752); note: % is set by controls: 0 for no effect and ±100 for the full control effect; nearly all actives have a fitted effect of over 65% in size
Method in brief: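 First, compound was pinned into RPMI 1640 medium containing 0.5% Albumax. Next, reporter-parasite-infected erythrocytes were added to 2% hematocrit and 0.1% parasitemia. After 48 h at 37 C under 5% CO2, luciferase detection reagent was added and luminescence read.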

[17] = target: ATP-dependent 6-phosphofructokinase (Trypanosoma brucei brucei) (UniProt O15648); experiment: qHTS Assay to Find Inhibitors of T. brucei phosphofructokinase: hit validation (AID 492961);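 note: luminescence reports ADP formed as PFK phosphorylates fructose-6-phosphate with ATP; series mostly up to about 51 µM; % is set by controls: 0 for no effect and ±100 for the full control effect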
Method in brief: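 Inhibition of parasite PFK is measured as reduced ADP formation, quantified via luciferase after ATP depletion. Assay used 0.1 mM ATP, 0.5 mM F6P, 1.25 nM enzyme, 45 min incubation.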

[18] = target: ATP-dependent 6-phosphofructokinase (Trypanosoma brucei brucei) (UniProt O15648); experiment: qHTS Validation Assay to Find Inhibitors of T. brucei phosphofructokinase (AID 485368)
Method in brief: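 PFK-generated ADP was measured after 45 min at room temperature using ADP-Glo. The reaction contained 0.5 mM F6P and 0.1 mM ATP.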

[19] = Quantitative high throughput screen for delayed death inhibitors of the malarial parasite plastid, 96 hour incubation (AID 488745);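 note: luciferase-expressing P. falciparum in erythrocytes at 2% hematocrit and 0.1% parasitemia; series mostly up to about 29 µM; % is set by controls: 0 for no effect and ±100 for the full control effect; nearly all actives have a fitted effect of over 70% in size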
Method in brief: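 Readout is firefly luciferase luminescence from an integrated reporter in P. falciparum; lower signal marks inhibited growth. Cultures at 2% hematocrit and 0.1% parasitemia were treated with compound across two generations (96 h, 37 C, 5% CO2).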

Chain of Thyrotropin receptor (Homo sapiens) (P16473 whole entry, looked up): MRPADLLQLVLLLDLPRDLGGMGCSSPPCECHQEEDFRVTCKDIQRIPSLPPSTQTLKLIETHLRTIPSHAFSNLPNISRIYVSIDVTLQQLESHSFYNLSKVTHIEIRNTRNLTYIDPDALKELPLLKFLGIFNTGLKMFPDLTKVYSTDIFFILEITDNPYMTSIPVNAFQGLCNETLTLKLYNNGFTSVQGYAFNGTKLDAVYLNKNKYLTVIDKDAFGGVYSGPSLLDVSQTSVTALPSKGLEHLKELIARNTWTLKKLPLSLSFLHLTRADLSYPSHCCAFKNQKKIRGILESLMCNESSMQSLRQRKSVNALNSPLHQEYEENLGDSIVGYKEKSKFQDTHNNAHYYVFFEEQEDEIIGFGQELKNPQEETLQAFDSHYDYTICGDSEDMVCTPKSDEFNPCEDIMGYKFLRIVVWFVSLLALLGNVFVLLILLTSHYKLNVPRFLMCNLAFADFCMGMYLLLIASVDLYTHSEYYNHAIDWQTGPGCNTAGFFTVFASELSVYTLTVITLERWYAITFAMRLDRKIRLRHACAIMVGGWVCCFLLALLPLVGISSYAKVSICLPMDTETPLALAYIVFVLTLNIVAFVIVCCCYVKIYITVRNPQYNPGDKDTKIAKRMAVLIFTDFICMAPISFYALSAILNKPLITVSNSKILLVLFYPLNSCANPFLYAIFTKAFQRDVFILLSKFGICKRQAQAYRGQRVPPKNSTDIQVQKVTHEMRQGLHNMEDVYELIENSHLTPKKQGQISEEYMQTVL
Chain of Thioredoxin reductase 1, cytoplasmic (Rattus norvegicus) (O89049 whole entry, looked up): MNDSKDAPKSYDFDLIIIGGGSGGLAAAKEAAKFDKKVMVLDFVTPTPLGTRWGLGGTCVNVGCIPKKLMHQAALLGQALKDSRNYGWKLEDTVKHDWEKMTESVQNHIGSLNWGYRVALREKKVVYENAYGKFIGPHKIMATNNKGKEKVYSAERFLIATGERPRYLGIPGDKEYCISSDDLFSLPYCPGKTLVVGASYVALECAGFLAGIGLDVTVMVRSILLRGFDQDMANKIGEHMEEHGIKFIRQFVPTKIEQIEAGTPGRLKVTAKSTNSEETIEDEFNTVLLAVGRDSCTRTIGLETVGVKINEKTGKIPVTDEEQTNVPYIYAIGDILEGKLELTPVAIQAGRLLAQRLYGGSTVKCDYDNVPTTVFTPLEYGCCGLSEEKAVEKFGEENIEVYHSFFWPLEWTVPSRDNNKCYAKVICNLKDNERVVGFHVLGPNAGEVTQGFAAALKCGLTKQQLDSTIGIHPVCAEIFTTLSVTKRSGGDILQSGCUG
Chain of Thyrotropin-releasing hormone receptor (Homo sapiens) (P34981 whole entry, looked up): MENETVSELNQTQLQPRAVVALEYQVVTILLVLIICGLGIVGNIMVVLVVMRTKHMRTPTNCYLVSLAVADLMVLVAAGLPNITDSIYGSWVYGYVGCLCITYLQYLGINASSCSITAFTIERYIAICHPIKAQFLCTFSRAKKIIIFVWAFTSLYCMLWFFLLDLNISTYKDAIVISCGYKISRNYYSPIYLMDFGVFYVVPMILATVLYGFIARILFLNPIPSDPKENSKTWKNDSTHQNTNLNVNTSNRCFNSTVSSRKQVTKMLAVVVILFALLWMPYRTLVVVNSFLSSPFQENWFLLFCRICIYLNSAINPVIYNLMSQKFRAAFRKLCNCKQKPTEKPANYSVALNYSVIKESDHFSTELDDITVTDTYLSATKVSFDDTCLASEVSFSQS
Chain of D(1A) dopamine receptor (Homo sapiens) (P21728 whole entry, looked up): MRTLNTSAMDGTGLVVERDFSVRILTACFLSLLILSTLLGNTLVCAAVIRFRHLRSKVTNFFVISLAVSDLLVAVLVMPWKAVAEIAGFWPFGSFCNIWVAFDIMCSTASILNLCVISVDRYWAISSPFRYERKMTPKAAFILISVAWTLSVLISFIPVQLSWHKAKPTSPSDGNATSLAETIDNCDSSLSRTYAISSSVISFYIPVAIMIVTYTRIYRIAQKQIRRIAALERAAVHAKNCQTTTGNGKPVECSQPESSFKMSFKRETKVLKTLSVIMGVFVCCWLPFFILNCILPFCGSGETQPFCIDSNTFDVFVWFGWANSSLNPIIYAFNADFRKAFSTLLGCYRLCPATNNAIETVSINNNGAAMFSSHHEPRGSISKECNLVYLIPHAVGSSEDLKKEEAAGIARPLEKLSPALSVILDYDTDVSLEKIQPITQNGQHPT
Chain of Methanococcus maripaludis chaperonin (MmCpn) (Q6LX38 1-543): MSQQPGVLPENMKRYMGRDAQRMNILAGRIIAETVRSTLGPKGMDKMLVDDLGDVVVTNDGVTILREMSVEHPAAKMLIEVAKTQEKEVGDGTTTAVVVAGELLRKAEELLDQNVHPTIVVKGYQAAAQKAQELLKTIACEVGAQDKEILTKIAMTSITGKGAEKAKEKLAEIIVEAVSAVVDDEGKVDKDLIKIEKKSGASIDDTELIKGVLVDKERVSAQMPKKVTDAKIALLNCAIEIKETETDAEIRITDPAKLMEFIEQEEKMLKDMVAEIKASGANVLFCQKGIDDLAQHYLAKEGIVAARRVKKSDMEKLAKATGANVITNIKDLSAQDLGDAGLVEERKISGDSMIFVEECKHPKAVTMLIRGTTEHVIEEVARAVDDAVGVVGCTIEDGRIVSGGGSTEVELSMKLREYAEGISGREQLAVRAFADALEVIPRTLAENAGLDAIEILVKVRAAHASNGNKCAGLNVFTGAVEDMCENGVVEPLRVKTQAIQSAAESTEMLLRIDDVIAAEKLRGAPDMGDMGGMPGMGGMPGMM
Chain of M-phase phosphoprotein 8 (Homo sapiens) (Q99549 whole entry, looked up): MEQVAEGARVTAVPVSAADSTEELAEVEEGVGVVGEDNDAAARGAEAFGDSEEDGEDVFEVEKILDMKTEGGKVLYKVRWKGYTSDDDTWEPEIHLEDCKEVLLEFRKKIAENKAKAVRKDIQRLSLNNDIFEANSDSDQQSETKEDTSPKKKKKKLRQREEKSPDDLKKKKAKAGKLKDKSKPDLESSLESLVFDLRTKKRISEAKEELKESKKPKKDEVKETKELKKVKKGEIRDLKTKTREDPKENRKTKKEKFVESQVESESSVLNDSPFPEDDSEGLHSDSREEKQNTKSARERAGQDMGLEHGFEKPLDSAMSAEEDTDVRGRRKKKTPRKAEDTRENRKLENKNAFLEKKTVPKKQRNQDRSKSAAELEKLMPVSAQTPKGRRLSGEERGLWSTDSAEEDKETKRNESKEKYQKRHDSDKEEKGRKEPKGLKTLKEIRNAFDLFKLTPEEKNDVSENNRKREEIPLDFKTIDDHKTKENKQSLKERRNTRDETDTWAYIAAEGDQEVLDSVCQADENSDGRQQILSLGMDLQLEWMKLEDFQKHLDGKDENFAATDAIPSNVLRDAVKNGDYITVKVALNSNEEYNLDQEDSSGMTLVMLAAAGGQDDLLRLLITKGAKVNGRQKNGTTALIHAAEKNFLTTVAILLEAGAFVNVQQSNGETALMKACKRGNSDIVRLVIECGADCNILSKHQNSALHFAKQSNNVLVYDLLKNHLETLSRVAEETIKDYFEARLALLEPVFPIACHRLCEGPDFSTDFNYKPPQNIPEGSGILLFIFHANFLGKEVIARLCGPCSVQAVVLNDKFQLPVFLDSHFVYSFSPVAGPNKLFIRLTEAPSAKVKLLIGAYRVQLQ
Chain of Flap endonuclease 1 (Homo sapiens) (P39748 whole entry, looked up): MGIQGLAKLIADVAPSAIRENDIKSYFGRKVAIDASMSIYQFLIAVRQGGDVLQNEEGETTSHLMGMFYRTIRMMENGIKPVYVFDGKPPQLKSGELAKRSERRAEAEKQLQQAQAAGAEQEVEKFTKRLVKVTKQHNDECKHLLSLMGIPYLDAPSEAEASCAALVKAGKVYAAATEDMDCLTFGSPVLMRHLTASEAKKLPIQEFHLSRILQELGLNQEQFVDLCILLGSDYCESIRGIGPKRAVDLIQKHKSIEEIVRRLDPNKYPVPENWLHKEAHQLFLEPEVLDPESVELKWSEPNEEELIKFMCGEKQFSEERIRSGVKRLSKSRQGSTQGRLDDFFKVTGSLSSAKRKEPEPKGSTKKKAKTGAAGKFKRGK
Chain of Beta-2 adrenergic receptor (Homo sapiens) (P07550 whole entry, looked up): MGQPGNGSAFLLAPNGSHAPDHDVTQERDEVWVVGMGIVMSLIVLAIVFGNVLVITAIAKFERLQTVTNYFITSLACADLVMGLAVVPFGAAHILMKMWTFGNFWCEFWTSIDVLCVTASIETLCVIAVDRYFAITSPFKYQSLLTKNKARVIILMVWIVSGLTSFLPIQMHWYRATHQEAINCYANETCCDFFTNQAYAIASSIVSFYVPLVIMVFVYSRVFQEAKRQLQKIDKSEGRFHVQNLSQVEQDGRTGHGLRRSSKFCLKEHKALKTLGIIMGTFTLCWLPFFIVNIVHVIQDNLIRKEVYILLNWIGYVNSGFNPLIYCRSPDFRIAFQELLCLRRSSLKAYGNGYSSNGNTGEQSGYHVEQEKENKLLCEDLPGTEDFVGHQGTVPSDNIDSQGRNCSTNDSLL
Chain of Chromobox protein homolog 1 (Homo sapiens) (P83916 whole entry, looked up): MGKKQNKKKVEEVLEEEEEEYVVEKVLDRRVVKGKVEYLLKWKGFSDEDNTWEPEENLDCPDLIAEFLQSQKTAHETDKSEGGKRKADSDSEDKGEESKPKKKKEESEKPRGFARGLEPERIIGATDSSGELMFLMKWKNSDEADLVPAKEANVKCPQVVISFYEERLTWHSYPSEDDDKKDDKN
Chain of ATP-dependent 6-phosphofructokinase (Trypanosoma brucei brucei) (O15648 whole entry, looked up): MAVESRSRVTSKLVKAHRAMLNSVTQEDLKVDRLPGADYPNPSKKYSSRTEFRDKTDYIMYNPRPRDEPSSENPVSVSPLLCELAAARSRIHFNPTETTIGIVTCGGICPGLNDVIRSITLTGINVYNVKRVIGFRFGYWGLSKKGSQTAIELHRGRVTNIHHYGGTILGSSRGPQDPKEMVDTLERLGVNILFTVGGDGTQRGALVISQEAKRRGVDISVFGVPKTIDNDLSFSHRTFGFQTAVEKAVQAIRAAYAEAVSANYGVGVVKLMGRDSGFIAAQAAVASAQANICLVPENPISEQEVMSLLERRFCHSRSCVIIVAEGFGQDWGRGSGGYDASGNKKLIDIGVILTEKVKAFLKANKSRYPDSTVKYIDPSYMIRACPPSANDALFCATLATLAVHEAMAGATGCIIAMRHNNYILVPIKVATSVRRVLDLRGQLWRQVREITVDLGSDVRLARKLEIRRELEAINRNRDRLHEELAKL

Nc1nc2c(cnn2CCc2ccccc2)c2nc(-c3ccco3)nn12
inactive: outcome [1] | outcome [2] | Potency [3] | Potency [4] | Potency [5] | outcome [6] | Potency [7] | Potency [8] | Potency [9] | Potency [10]

C[C@H](NC(=O)/C(C#N)=C/c1ccc(O)c(O)c1)c1ccccc1
inactive: outcome [1] | outcome [2] | Potency [11] | outcome [6] | outcome [12] | outcome [13] | Potency [7] | Potency [8] | Potency [14] | Potency [10]
active: Potency [5] 31.6 µM

N#C/C(=C\c1ccc(O)c(O)c1)C(=O)NCCCNC(=O)/C(C#N)=C/c1ccc(O)c(O)c1
inactive: outcome [1] | outcome [6] | outcome [12] | outcome [13] | Potency [7] | Potency [9] | Potency [14] | activation [15] -0.0625%

CN1Cc2sccc2C(c2ccc(O)c(O)c2)C1 (configuration not stated)
active: Potency [3] 16.8 µM
inactive: outcome [1] | outcome [2] | Potency [4] | outcome [6] | Potency [8] | Potency [14] | Potency [10]

CCCCCCCCCC(=O)NC(CN1CCOCC1)[C@H](O)c1ccccc1 (some centres not stated)
inactive: outcome [1] | outcome [2] | Potency [3] | Potency [11] | Potency [4] | Potency [5] | outcome [6] | outcome [13] | Potency [14] | Potency [10] | activation [15] 0.812%

C[C@]12C=CC(=O)C=C1CC[C@@H]1C2=CC[C@]2(C)[C@@H](C(=O)CN3CCN(c4cc(N5CCCC5)nc(N5CCCC5)n4)CC3)CC[C@@H]12
inactive: outcome [1] | Potency [11] | outcome [6] | Potency [7] | Potency [14]

OC[C@H]1O[C@H](n2cnc3c(N[C@H]4CCC[C@@H]4O)ncnc32)[C@H](O)[C@@H]1O
inactive: outcome [1] | outcome [2] | Potency [3] | Potency [11] | Potency [4] | Potency [5] | outcome [6] | Potency [7] | Potency [8] | Potency [9]

C=C1C[C@@]23CC[C@H]4[C@@](C)(CCC[C@@]4(C)C(=O)OC4OC(CO)C(O)C(O)C4O)[C@@H]2CC[C@]1(OC1OC(CO)C(O)C(O)C1OC1OC(CO)C(O)C(O)C1O)C3 (some centres not stated)
active: Potency [5] 0.006 µM
inactive: outcome [1] | outcome [2] | Potency [3] | Potency [4] | outcome [6] | Potency [7] | Potency [8] | Potency [14] | Potency [10]

CCc1ccc2c(-c3cccc(Cl)c3)nc(=O)n(CC)c2n1
inactive: outcome [1] | outcome [2] | Potency [3] | Potency [11] | Potency [4] | Potency [5] | outcome [6] | Potency [7] | Potency [8] | Potency [9] | Potency [14] | Potency [10]

CCCc1c(-c2ccc(O)cc2)nn(-c2ccc(O)cc2)c1-c1ccc(O)cc1
inactive: outcome [1] | Potency [16] | outcome [2] | Potency [3] | Potency [11] | Potency [4] | outcome [6] | outcome [12] | outcome [13] | Potency [7] | Potency [8] | Potency [14] | Potency [10] | activation [15] 2.12%

CC(O)C(O)[C@H]1CNc2nc(N)[nH]c(=O)c2N1 (some centres not stated)
inactive: outcome [1] | outcome [2] | Potency [3] | Potency [11] | Potency [4] | Potency [5] | outcome [6] | Potency [7] | Potency [8] | Potency [9] | outcome [17] | Potency [14] | Potency [10]

CSc1nc(N)c2ncn([C@@H]3O[C@H](COP(=O)(O)OP(=O)(O)O)C(O)[C@H]3O)c2n1 (some centres not stated)
inactive: outcome [1] | outcome [2] | Potency [3] | Potency [11] | Potency [4] | Potency [5] | outcome [6] | Potency [10]

Oc1ccc(/C=C/c2ccc(/C=C/c3ccc(O)cc3)c(Br)c2)cc1
inactive: outcome [1] | outcome [2] | Potency [11] | Potency [4] | outcome [6] | Potency [7] | Potency [8] | Potency [14] | Potency [10]

CC(C)(C)NCC(O)COc1cccc2[nH]c(=O)[nH]c12 (configuration not stated)
inactive: Potency [18] | Potency [19] | Potency [16] | outcome [2] | Potency [3] | Potency [11] | Potency [4] | Potency [5] | outcome [6] | outcome [13] | Potency [7] | Potency [8] | Potency [9] | Potency [14] | activation [15] 1.12%

CCCCCCC(=O)OC1CC(C)(C)NC(C)(C)C1
inactive: outcome [1] | outcome [2] | Potency [3] | Potency [5] | outcome [6] | Potency [7] | Potency [8] | Potency [9] | Potency [14]

O=c1cc(O)cc(/C=C/c2ccc(O)c(O)c2)o1
inactive: outcome [1] | Potency [16] | outcome [2] | Potency [3] | outcome [6] | outcome [12] | outcome [13] | Potency [7] | Potency [8] | Potency [9] | Potency [14] | Potency [10] | activation [15] -0.438%
active: Potency [4] 5.32 µM

N#CC(=C(\N)Sc1ccccc1N)/C(C#N)=C(/N)Sc1ccccc1N
inactive: outcome [1] | outcome [2] | Potency [3] | Potency [11] | Potency [4] | outcome [6] | outcome [13] | Potency [7] | Potency [8] | Potency [9] | Potency [14] | activation [15] 2.62%

NC(=Nc1ccccc1)NC(=O)c1nc(Cl)c(N)nc1N
active: Potency [9] 12.6 µM
inactive: outcome [1] | outcome [2] | Potency [3] | Potency [11] | Potency [4] | Potency [5] | outcome [6] | outcome [12] | outcome [13] | Potency [7] | Potency [8] | activation [15] 0.312%
